Data: PubChem BioAssay (NCATS)
For part of these data: Entries with a potency or affinity are not part of this list. Calls of active or inactive are those of the source.

Columns and labels:
[1] = Ebola virus entry assay, blue channel fluorescence
[2] = Ebola virus entry assay, green fluorescence channel
[3] = Ebola virus entry assay, ratio channel readout
[4] = Ebola virus entry assay, green channel fluorescence
[5] = Ebola virus entry assay, blue channel fluorescence; remark: listed apart in the source
[6] = Ebola virus entry assay, reporter ratio channel; AC50: Channel type: primary unless noted; outcome: Channel type: primary unless noted
[7] = Ebola virus entry assay, ratio channel

Measured: outcome

Nc1nc(Cl)nc2c1ncn2[C@@H]1O[C@H](CO)[C@@H](O)[C@@H]1F
not listed: [7]
inactive: all other assays above

CN/C(=C\[N+](=O)[O-])NCCSCc1csc(CN(C)C)n1
not listed: [7]
inactive: all other assays above

C[C@]12CCC(=O)C=C1CC[C@H]1[C@@H]3CC[C@](O)(C(=O)CO)[C@@]3(C)C[C@H](O)[C@@]12F
inactive: all assays above

CCC[C@@H]1C[C@@H](C(=O)N[C@@H]([C@H]2O[C@H](SC)[C@H](O)[C@@H](O)[C@H]2O)[C@H](C)Cl)N(C)C1
inactive: [1] | [2] | [3] | [5]

CC(C)CN(C[C@@H](O)[C@H](Cc1ccccc1)NC(=O)O[C@H]1CO[C@H]2OCC[C@H]21)S(=O)(=O)c1ccc(N)cc1
inactive: [1] | [2] | [3] | [5]

CC(=O)NCCCS(=O)(=O)O
inactive: [1] | [2] | [3] | [5]

COc1cc(Br)c(C[N+]2(CCOCCC3CCC4CC3C4(C)C)CCOCC2)cc1OC (centres undefined)
inactive: [1] | [2] | [3] | [5]

OCC(S)CS (centres undefined)
inactive: [1] | [2] | [3] | [5]

COCC1=C(C(=O)OC(C)OC(=O)OC(C)C)N2C(=O)[C@@H](NC(=O)/C(=N\OC)c3csc(N)n3)[C@H]2SC1 (some centres undefined)
inactive: [1] | [2] | [3] | [5]

CO[C@@]1(NC(=O)C2SC(=C(C(N)=O)C(=O)O)S2)C(=O)N2C(C(=O)O)=C(CSc3nnnn3C)CS[C@@H]21 (some centres undefined)
inactive: [1] | [2] | [3] | [5]

CCC(=O)OC(OP(=O)(CCCCc1ccccc1)CC(=O)N1C[C@H](C2CCCCC2)C[C@H]1C(=O)O)C(C)C (some centres undefined)
inactive: [1] | [2] | [3] | [5]

Cc1c(N)nc([C@H](CC(N)=O)NC[C@H](N)C(N)=O)nc1C(=O)N[C@H](C(=O)N[C@H](C)[C@@H](O)[C@H](C)C(=O)N[C@H](C(=O)NCCc1nc(-c2nc(C(=O)NCCCCN=C(N)N)cs2)cs1)[C@@H](C)O)[C@@H](O[C@@H]1O[C@@H](CO)[C@@H](O)[C@H](O)[C@@H]1O[C@H]1O[C@H](CO)[C@@H](O)[C@H](OC(N)=O)[C@@H]1O)c1cnc[nH]1
inactive: [1] | [2] | [3] | [5]

C[C@@H]1[C@H](O)[C@@H](C)/C=C/C=C\C=C\C=C\C=C\C=C\C=C\[C@H](O[C@@H]2O[C@H](C)[C@@H](O)[C@H](N)[C@@H]2O)C[C@@H]2O[C@](O)(C[C@@H](O)C[C@@H](O)[C@H](O)CC[C@@H](O)C[C@@H](O)CC(=O)O[C@H]1C)C[C@H](O)[C@H]2C(=O)O (stereo in doubt)
inactive: [1] | [2] | [3] | [5]

CC(C)[C@H](N)C(=O)OCC(CO)OCn1cnc2c(=O)[nH]c(N)nc21 (some centres undefined)
inactive: [1] | [2] | [3] | [5]

CC(C)(C)NC(=O)[C@@H]1C[C@@H]2CCCC[C@@H]2CN1C[C@@H](O)[C@H](Cc1ccccc1)NC(=O)[C@H](CC(N)=O)NC(=O)c1ccc2ccccc2n1
inactive: [1] | [2] | [3] | [5]

N#Cc1ccc(C(c2ccc(C#N)cc2)n2cncn2)cc1
inactive: [1] | [2] | [3] | [5]

CO[C@H]1C=CO[C@@]2(C)Oc3c(C)c(O)c4c(O)c(c5c(nc6cc(C)ccn65)c4c3C2=O)NC(=O)/C(C)=C\C=C[C@H](C)[C@H](O)[C@@H](C)[C@@H](O)[C@@H](C)[C@H](OC(C)=O)[C@@H]1C
inactive: [1] | [2] | [3] | [5]

CCOC(=O)[C@H](CCc1ccccc1)N[C@H]1CCCN2CCC[C@@H](C(=O)O)N2C1=O
inactive: [1] | [2] | [3] | [5]

C=CC1=C(C(=O)O)N2C(=O)[C@@H](NC(=O)/C(=N/OCC(=O)O)c3csc(N)n3)[C@H]2SC1 (stereo in doubt)
inactive: [1] | [2] | [3] | [5]

CC=CC1=C(C(=O)O)N2C(=O)[C@H](NC(=O)[C@H](N)c3ccc(O)cc3)[C@@H]2SC1
inactive: [1] | [2] | [3] | [5]

CN(C)CCc1c[nH]c2ccc(Cn3cncn3)cc12
inactive: [1] | [2] | [3] | [5]

C=CC(N)CCC(=O)O (centres undefined)
inactive: [1] | [2] | [3] | [5]

CN[C@@H]1CCc2[nH]c3ccc(C(N)=O)cc3c2C1
inactive: [1] | [2] | [3] | [5]
